The values that follow come from PubChem BioAssay.

Results filed as inconclusive are left out. The source made the active and inactive calls. Cut-off read from the data, not from the text of the source, unless noted: active = response above about 15%; inactive = the rest.

Assay [1] in a line: yeast TOR pathway RPL19A-GFP modulators, primary screen, cell-based, S. cerevisiae, multiplex flow cytometry (AID 1862; in the data active = percent of DMSO control GFP below about 86%;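 note: lower values mimic rapamycin by blocking the RPL19A rise seen in DMSO cells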). Conditions: S. cerevisiae RPL19A-GFP strain, flow cytometry fluorescence, 3 h; at 10 µM; stronger effect = lower value. In general terms: Flow cytometry measures light scatter and fluorescence of single cells or particles in a stream.
Assay [2] in a line: modulators of MEP2-GFP levels in yeast, primary screen, S. cerevisiae, multiplex flow cytometry (AID 1867;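 active = GFP response, as percent of the DMSO control, above the screen-wide mean plus 3 SD, about 139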;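 note: median GFP channel fluorescence of barcode-gated MEP2-GFP cells measured by flow cytometry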). Conditions: S. cerevisiae MEP2-GFP strain, 3 h, at 10 µM, stronger effect = higher value, 100% means same as DMSO wells.
Assay [3] is described as follows: modulators of CIT2-GFP expression in yeast, primary screen, S. cerevisiae, GFP fusion, multiplex flow cytometry (AID 1870;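 active = percent response above a set limit, the screen-wide mean plus 3 SD, cut at about 130% in these data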;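 note: barcoded CIT2-GFP strain pooled with four other GFP strains with rapamycin as positive control; median GFP fluorescence per well over plate mean of DMSO wells so 100% = DMSO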). The conditions noted are these: 3 h, at 10 µM, stronger effect = higher value.
Assay [4] is described as follows: modulators of LAP4-GFP expression in yeast, primary screen, S. cerevisiae, multiplex flow cytometry (AID 1873;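 active = GFP signal, as percent of the solvent control, above the screen mean plus 3 SD, about 149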). The conditions noted are these: 3 h, at 10 µM, stronger effect = higher value.
Assay [5] is described as follows: inhibitors of CD8+ T cell-vesicle binding, pilot screen, LFA-1/ICAM-1 modulator project, MLPCN validation set, flow cytometry (AID 2523;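 active = response below a set limit, under 55% cells CD8-positive and vesicle-bound, and CD8 cells' 90th-percentile brightness under 279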;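 for vesicle binding response: mean PE anti-B7-1 fluorescence of CD8+ cells relative to row control; 100% = QL9-loaded vesicles with DMSO vehicle in the same plate row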). The conditions noted are these: 2C mouse CD8+ T cells, at 7 µM, stronger effect = lower value; double positive events: measured here: CD8+/vesicle+ event percentage.
Assay [6] concerns the target Integrin beta-1 (Homo sapiens) + Integrin alpha-4 (Homo sapiens) (UniProt P13612+P05556). Description: inhibition of HUTS-21 binding to VLA-4, pilot screen, VLA-4 allosteric modulator project, U937 cells, HUTS-21 mAb, flow cytometry, validation set (AID 2674;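 active = inhibition above 50%, about 3 SD of the validation set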;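 note: antibody binding induced by the VLA-4 ligand LDV present at three times its Kd; 0% = LDV ligand with antibody and no compound and 100% = antibody without LDV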). The conditions noted are these: HUTS-21 LIBS mAb binding, at 6.7 µM, stronger effect = higher value, binding induced by LDV ligand.

Assay [7] is described as follows: superoxide lowering in aged yeast cells, pilot screen, validation compound set (AID 2706;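 active = superoxide response below 65% of plate, a cut near 3 SD across the whole screen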;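 note: yeast exposed to compound for one week at 30 degrees C before staining; 100% = mean of all compound wells on the same plate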). The conditions noted are these: S. cerevisiae aging, superoxide DHE fluorescence; at 10 µM, stronger effect = lower value.
Assay [8] addresses Beta-adrenergic receptor kinase 1 (Homo sapiens) (UniProt P25098). Description: GRK2 binders displacing RNA aptamer, biochemical, validation, human GRK2, bead flow cytometry (AID 488806;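 active = aptamer binding inhibition above 30%, about 3 SD of noise from non-fluorescent compounds; inactive = inhibition at or below 30%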). Conditions: bead-bound GRK2, FAM-aptamer displacement, at 10 µM, stronger effect = higher value.
In assay [9] the target is Beta-2 adrenergic receptor (Homo sapiens) (UniProt P07550). Description: beta2AR agonists driving receptor internalization, pilot screen, cell-based, FAP fluorogen, flow cytometry, validation set (AID 504459;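 active = percent response above 42, roughly 3 SD of non-fluorescent test compounds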;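 note: agonist-driven loss of surface beta2AR via internalization measured by FAP dye flow cytometry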). Conditions: Am2.2-beta2AR cells, FAP surface receptor flow cytometry; at 10 µM; stronger effect = higher value.
Sequence of Beta-2 adrenergic receptor (Homo sapiens) (P07550 whole entry, looked up): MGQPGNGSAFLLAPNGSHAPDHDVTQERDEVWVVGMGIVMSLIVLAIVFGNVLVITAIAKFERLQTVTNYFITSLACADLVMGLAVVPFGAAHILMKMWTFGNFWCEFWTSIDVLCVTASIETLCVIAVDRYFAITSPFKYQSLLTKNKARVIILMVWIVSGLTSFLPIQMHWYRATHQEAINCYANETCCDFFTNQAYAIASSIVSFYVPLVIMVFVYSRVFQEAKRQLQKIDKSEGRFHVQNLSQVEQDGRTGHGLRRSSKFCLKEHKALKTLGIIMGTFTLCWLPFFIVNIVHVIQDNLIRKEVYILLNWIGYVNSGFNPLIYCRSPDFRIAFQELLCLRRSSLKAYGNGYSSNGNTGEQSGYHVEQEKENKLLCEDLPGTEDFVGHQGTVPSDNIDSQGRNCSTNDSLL
The target in assay [10] is AP-2 complex subunit beta (Homo sapiens) (UniProt P63010). Description: inhibitors of arrestin peptide binding to AP2, pilot screen, biochemical, validation set, GST-AP2 beads, flow cytometry (AID 504541;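 active = inhibition above 54%, about 3 SD of non-fluorescent compounds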;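 note: AP2 carries R879A mutation and is captured from E. coli lysate; bead-bound FITC arrestin peptide fluorescence measuring arrestin peptide binding to AP2; 0% = DMSO wells and 100% = excess unlabeled arrestin peptide control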). The conditions noted are these: FITC arrestin peptide, at 10 µM, stronger effect = higher value, AP2 beta2 appendage fragment, R879A mutant.
Sequence of AP-2 complex subunit beta (Homo sapiens) (P63010 whole entry, looked up, the tested form may be a part, one chain of several): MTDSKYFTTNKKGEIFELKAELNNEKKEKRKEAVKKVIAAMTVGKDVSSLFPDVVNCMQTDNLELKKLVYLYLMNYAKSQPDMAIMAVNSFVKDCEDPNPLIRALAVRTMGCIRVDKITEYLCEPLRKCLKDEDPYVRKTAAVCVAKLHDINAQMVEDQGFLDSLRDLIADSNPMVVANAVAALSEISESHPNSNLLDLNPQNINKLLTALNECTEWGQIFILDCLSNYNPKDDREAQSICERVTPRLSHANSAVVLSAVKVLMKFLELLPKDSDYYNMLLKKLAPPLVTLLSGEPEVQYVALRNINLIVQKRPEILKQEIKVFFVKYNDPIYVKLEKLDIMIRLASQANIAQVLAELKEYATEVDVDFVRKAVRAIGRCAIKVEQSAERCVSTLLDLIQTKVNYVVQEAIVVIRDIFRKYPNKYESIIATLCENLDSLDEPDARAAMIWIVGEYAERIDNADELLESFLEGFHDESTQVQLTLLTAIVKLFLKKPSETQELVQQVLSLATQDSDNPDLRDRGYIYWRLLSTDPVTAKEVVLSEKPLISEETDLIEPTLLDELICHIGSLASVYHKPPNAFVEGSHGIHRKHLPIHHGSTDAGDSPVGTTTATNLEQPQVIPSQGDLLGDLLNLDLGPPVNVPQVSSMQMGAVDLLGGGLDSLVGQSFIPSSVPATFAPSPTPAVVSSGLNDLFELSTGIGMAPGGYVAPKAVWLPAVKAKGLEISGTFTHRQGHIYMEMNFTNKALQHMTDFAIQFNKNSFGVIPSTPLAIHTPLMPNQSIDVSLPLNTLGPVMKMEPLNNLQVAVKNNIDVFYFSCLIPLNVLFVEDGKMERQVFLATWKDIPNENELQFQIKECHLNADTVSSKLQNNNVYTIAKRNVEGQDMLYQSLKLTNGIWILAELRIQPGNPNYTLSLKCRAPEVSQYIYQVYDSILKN
Assay [11] in a line: yeast V-ATPase proton transport modulators, S. cerevisiae, pHLuorin, HTS validation (AID 504600).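 Note: plate controls were DMSO for no effect and reference compound for full effect.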 The conditions noted are these: S. cerevisiae pHLuorin cytosolic pH, at 10 µM, stronger effect = higher value.
Assay [12] has as its system anti-desmoglein-3 scFv antibody binding to human DSG3. Description: inhibitors of anti-DSG3 scFv binding to DSG3, pilot screen, biochemical, validation compound set, bead-based, flow cytometry (AID 588368;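 active = binding below the plate cutoff, the plate median minus 3 SD, with a reading above zero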;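 note: signal is the median channel fluorescence of bead-bound GFP antibody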). Conditions: Protein G beads, DSG3-Fc, scFv-GFP binding, at 10 µM, stronger effect = lower value.
A short description of assay [13]: inhibitors of fungal efflux pumps CDR1, CDR2, MDR1, pilot screen, validation compound set, multiplex, phenotypic (AID 588506;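 active = efflux inhibition above 0.42, the validation set average plus 4 SD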;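 note: Nile Red retained in cells so higher fluorescence means more efflux inhibition; 0 = negative control wells and 1 = enniatin B 25 µM full block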). The conditions noted are these: S. cerevisiae pump-expressing triplex, Nile Red efflux flow cytometry; at 10 µM; stronger effect = higher value; the pumps come from Candida albicans.
In assay [14] the target is ATP-binding cassette sub-family B member 6 (Homo sapiens) (UniProt Q9NP58). Description: ABCB6 transporter inhibitors, pilot screen, K562-ABCB6 cells, flow cytometry, validation set (AID 588550;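 active = inhibition above the screen-wide mean plus 3 SD, about 51%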;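 note: 0% = DMSO wells and 100% = benzethonium chloride 70 µM positive control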). Conditions: K562-ABCB6 porphyrin accumulation, 1 h, at 10 µM, stronger effect = higher value.
Sequence of ATP-binding cassette sub-family B member 6 (Homo sapiens) (Q9NP58 whole entry, looked up): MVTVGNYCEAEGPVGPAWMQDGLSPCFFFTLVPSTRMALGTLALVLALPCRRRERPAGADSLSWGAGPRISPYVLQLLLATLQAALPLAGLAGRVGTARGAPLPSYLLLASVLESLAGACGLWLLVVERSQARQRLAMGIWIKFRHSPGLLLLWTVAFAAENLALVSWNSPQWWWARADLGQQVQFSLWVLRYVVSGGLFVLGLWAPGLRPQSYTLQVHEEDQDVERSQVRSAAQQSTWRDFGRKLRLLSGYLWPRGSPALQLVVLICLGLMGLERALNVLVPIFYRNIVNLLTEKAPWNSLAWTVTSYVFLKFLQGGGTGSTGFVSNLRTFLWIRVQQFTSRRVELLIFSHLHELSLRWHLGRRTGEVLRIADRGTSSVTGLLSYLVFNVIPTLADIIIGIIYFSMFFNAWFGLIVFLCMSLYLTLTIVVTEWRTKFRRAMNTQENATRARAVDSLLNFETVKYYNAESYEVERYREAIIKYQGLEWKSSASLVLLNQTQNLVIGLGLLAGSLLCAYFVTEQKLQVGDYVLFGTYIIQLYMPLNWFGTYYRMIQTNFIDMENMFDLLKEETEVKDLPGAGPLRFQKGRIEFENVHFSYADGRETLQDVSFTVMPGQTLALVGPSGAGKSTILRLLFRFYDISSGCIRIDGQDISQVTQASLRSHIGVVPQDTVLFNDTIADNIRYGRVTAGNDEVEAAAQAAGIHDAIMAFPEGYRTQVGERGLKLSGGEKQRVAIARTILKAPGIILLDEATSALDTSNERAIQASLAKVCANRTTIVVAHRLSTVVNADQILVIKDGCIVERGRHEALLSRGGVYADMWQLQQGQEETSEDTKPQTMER
Assay [15] in a line: promoters of myeloid differentiation in arrested cells, primary screen, cell-based, GFP/MAC1 double positive, flow cytometry, validation set (AID 588685;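 active = differentiation response of at least 50%, scaled between solvent and reference control, from cells with both markers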;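 note: compound exposure lasts four days before antibody staining and flow analysis; 0% = DMSO wells and 100% = 5 µM fulvestrant positive control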). The conditions noted are these: ER-HoxA9 marrow cells, stronger effect = higher value, normalized: vehicle 0, fulvestrant 100.
Assay [16] in a line: RPL19A-GFP modulators, yeast TOR pathway, confirmation, cell-based, S. cerevisiae, flow cytometry, cherry picks, mother/daughter gates (AID 2270;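 active = GFP response below 50% of the DMSO control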). Conditions: S. cerevisiae RPL19A-GFP strain, 3 h, at 10 µM, stronger effect = lower value, 100 = same GFP as DMSO wells.
Assay [17] is described as follows: LAP4-GFP expression modulators in yeast, confirmation, cell-based, cherry picks, flow cytometry, mother/daughter gates (AID 2271;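 active = GFP response above 150% of the DMSO control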;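 note: ratio of sample to DMSO plate mean so 100% equals DMSO level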). Conditions: S. cerevisiae LAP4-GFP strain, 3 h, at 10 µM, stronger effect = higher value, 100 means same as DMSO control.
Assay [18] is described as follows: modulators of MEP2-GFP levels in yeast, confirmation, S. cerevisiae, flow cytometry GFP, cherry picks (AID 2272;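 active = GFP response above 150% of the DMSO control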;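 note: ratio of well signal to plate DMSO mean so 100% equals DMSO level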). Conditions: S. cerevisiae MEP2-GFP strain, 3 h, at 10 µM, stronger effect = higher value.
Assay [19] is described as follows: modulators of CIT2-GFP expression in yeast, confirmation, S. cerevisiae, GFP fusion, cherry picks, mother/daughter gates (AID 2274;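 active = GFP response above 150% of the DMSO level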). The conditions noted are these: S. cerevisiae CIT2-GFP strain, flow cytometry, 3 h, at 10 µM, stronger effect = higher value.
A short description of assay [20]: modulators of AGP1-GFP expression in yeast TOR pathway, primary screen, cell-based, multiplex flow cytometry, S. cerevisiae (AID 1887;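 active = GFP signal above the screen-wide mean plus 3 SD, that is over about 124.5% of the solvent control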;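 note: AGP1-GFP fusion strain of S. cerevisiae within a five-strain barcoded multiplex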). The conditions noted are these: 3 h, at 10 µM, stronger effect = higher value.
Where [21] appears, read: measured here: daughter cell gate.
Where [22] appears, read: measured here: mother cell gate.
[23] abbreviates: measured here: daughter cell gate response.
[24] abbreviates: measured here: mother cell gate response.

Sequence of Beta-adrenergic receptor kinase 1 (Homo sapiens) (P25098 whole entry, looked up): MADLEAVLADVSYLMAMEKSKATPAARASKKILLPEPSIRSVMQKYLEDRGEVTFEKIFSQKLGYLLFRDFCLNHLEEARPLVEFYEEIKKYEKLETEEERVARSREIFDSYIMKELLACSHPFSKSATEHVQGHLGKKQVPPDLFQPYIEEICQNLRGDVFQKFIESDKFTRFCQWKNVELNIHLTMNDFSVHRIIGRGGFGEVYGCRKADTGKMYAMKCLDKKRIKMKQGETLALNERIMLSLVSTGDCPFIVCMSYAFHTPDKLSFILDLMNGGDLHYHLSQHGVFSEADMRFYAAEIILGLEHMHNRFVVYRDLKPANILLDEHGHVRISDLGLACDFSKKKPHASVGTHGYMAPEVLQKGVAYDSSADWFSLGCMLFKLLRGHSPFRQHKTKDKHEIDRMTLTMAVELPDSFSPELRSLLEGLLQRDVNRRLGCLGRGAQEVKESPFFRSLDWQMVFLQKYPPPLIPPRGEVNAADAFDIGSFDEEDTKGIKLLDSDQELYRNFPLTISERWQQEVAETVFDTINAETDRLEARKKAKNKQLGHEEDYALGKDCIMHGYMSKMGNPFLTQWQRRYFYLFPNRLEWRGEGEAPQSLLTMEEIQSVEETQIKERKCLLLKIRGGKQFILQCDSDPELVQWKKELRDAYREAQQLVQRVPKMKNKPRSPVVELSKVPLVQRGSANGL
Sequence of Integrin beta-1 (Homo sapiens) + Integrin alpha-4 (Homo sapiens) (P05556 whole entry, looked up): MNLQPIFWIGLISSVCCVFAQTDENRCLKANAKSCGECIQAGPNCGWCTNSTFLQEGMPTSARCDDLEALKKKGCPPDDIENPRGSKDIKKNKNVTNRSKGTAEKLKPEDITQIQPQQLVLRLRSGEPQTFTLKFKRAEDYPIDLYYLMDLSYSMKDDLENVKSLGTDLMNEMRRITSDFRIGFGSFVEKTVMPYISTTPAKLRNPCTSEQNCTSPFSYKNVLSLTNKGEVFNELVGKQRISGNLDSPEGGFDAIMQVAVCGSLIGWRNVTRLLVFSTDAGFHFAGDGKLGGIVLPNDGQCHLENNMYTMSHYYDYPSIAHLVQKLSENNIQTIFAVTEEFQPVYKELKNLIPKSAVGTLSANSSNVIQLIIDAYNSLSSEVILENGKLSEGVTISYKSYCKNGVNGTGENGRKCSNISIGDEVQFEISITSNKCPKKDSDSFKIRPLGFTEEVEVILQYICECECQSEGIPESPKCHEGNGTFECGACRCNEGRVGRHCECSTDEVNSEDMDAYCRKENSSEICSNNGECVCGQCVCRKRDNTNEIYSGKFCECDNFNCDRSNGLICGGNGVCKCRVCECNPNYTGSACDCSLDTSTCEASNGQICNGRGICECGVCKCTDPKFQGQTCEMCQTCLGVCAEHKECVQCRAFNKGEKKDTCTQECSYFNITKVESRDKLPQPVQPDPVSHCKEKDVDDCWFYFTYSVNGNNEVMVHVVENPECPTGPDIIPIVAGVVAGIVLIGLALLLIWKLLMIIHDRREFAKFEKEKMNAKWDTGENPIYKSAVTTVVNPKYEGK
Sequence of Integrin beta-1 (Homo sapiens) + Integrin alpha-4 (Homo sapiens) (P13612 whole entry, looked up): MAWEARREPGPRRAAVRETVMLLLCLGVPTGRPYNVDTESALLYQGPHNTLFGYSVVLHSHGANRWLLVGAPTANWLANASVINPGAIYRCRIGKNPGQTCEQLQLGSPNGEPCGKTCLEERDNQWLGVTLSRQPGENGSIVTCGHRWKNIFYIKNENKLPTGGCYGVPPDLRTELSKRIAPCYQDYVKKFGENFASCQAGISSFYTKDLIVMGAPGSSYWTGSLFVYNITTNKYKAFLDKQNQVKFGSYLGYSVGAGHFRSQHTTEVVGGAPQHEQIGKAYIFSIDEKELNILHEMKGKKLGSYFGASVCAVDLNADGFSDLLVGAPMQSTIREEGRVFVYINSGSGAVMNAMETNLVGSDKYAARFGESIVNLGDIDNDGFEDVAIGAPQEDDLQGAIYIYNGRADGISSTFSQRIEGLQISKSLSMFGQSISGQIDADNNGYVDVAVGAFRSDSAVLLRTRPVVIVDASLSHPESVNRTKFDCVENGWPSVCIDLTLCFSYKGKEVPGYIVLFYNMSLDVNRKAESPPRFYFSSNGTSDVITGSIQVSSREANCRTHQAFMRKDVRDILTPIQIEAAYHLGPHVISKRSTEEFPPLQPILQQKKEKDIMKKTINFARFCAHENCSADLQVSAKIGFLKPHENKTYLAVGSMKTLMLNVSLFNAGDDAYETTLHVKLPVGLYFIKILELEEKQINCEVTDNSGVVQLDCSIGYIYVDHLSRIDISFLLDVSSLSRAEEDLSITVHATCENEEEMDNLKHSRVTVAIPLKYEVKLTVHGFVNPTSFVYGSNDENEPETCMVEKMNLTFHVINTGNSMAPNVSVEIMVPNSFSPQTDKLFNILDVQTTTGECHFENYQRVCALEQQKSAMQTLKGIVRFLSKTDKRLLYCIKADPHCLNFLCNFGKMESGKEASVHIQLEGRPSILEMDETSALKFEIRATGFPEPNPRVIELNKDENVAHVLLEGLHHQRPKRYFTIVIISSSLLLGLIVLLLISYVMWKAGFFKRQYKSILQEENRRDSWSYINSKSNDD

As a reminder, the inhibition is the change of the read-out against control, counted positive when it falls. As for `OC[C@H]1O[C@@H](n2cnc3c(Nc4ccccc4)ncnc32)[C@H](O)[C@@H]1O`, the percent of DMSO control GFP in [1] is 92.4% (inactive). The GFP response vs DMSO was 118% (inactive) in [2] and 73.2% (inactive) in assay [4]. Moreover, in [3], the percent response of DMSO control was 112% (inactive). For the same molecule, the double positive events in assay [5] was found to be 62.8%. The vesicle binding response in assay [5] was 139% (inactive). Also, the inhibition in assay [6] is -9.06% (inactive); in [10], -2.59% (inactive); in assay [14], 10% (inactive). Further, the superoxide response (% of plate) in assay [7] was 110% (inactive). The aptamer binding inhibition in [8] is 1% (inactive). Further, the figures for the response in [9] and in [11] were -8.38% (inactive) and -0.49% (inactive), respectively. The binding (% of control) in assay [12] was 103% (inactive). In [13], the efflux inhibition (fraction of control) is 0.3 (inactive). The differentiation response in [15] is 2.46% (inactive).

As to `Nc1nc2c(ncn2COCCO)c(=O)[nH]1`, in [1], the percent of DMSO control GFP was 78.1% (active). Besides, the GFP response vs DMSO is 123% (inactive) in assay [2]; 74.8% (inactive) in [4]; 100% (inactive) in assay [16]; 101% in [16] (setting [21]); 100% in assay [16] (setting [22]); 99.5% (inactive) in [18]. For the same molecule, the percent response of DMSO control in assay [3] was 103% (inactive). In addition, the GFP response relative to DMSO was 101% (inactive) in assay [17], 97.9% in [17] (setting [23]) and 100% in assay [17] (setting [24]). Also, the values for the GFP response, % of DMSO in assay [19], in assay [19] (setting [21]) and in [19] (setting [22]) were 101% (inactive), 104% and 100%, respectively. For the same molecule, the double positive events in [5] is 63.1%. Moreover, in assay [5], the vesicle binding response is 154% (inactive). In addition, the figures for the inhibition in assay [6], in [10] and in assay [14] were 16.2% (inactive), -5.88% (inactive) and 0% (inactive), respectively. In assay [7], the superoxide response (% of plate) was 83.2% (inactive). Besides, the aptamer binding inhibition in assay [8] was 6% (inactive). Besides, the response was -6.98% (inactive) in assay [9] and 0.6% (inactive) in [11]. Also, the binding (% of control) in assay [12] was 107% (inactive). In addition, in assay [13], the efflux inhibition (fraction of control) was -0.09 (inactive). The differentiation response in assay [15] was -4.91% (inactive).

Consider `CC(=O)[C@@]1(O)CC[C@H]2[C@@H]3CCC4=CC(=O)CC[C@]4(C)[C@H]3CC[C@@]21C`, for which the percent of DMSO control GFP in [1] is 92.2% (inactive). For the same molecule, the GFP response vs DMSO in [2] is 130% (inactive); in assay [4], 97.4% (inactive); in [16], 104% (inactive); in assay [16] (setting [21]) it was 99.5%; in [16] (setting [22]) it was 105%; in assay [18], 97.8% (inactive). Moreover, in assay [3], the percent response of DMSO control was 139% (active). In addition, the results for the GFP response relative to DMSO in [17], in [17] (setting [23]) and in [17] (setting [24]) were 95% (inactive), 94.1% and 97.2%, respectively. The results for the GFP response, % of DMSO in [19], in assay [19] (setting [21]) and in assay [19] (setting [22]) were 100% (inactive), 99.7% and 101%, respectively. The double positive events in assay [5] is 53.6%. In addition, the vesicle binding response in assay [5] is 216% (inactive). For the same molecule, the inhibition in assay [6] was -13.9% (inactive); in assay [10] it was 42.9% (inactive); in assay [14], 2% (inactive). For the same molecule, the superoxide response (% of plate) in [7] was 104% (inactive). In addition, in assay [8], the aptamer binding inhibition was -15% (inactive). Besides, the response was -16.3% (inactive) in [9] and -8.27% (inactive) in assay [11]. In [12], the binding (% of control) was 217% (inactive). Further, the efflux inhibition (fraction of control) in assay [13] is 0.27 (inactive). Besides, the differentiation response in assay [15] is 40.1% (inactive).

In the case of `CN(C)CCOc1ccc(Cl)cc1C(C)(C)C`, in assay [1], the percent of DMSO control GFP is 103% (inactive). For the same molecule, the results for the GFP response vs DMSO in assay [2] and in assay [4] were 98.5% (inactive) and 122% (inactive), respectively. In assay [3], the percent response of DMSO control is 105% (inactive). In addition, in assay [20], the GFP response, % of DMSO was 109% (inactive). The double positive events in assay [5] worked out at 40.5%. For the same molecule, the inhibition in assay [6] is 7.76% (inactive); in assay [10] it was -1.49% (inactive); in assay [14], 5% (inactive). Also, the superoxide response (% of plate) in [7] is 105% (inactive). Besides, in assay [8], the aptamer binding inhibition is -1% (inactive). Also, the response was -20.4% (inactive) in assay [9] and -1.18% (inactive) in assay [11]. In addition, in [12], the binding (% of control) is 99.5% (inactive). Moreover, the efflux inhibition (fraction of control) in [13] was 0.05 (inactive). Further, in assay [15], the differentiation response was -16.8% (inactive).
